Screening data as filed in PubChem BioAssay.
AddAB inh: less growth of phage-infected E. coli with AddAB | E. coli expressing H. pylori AddAB, absorbance growth | 0.29% of 330,000 active | inhibition, % at 11.9 µM; in the data active means inhibition above about 12%;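 further: 0% = vehicle wells of infected cells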
E coli growth-1: reduces bacterial viability in AddAB counter-screen; 0.27% of 330,000 active; AID 449728; E. coli V3065 growth, OD600 absorbance, 18 h; inhibition, % at 11.9 µM;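 active means inhibition above the campaign's mean inhibition across all tested compounds plus 3 SD, cut at about 9.9% in these data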;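 further: uninfected addAB+ strain grown without phage in ampicillin broth; 0% = DMSO wells and 100% = ciprofloxacin 0.95 µg/ml wells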
phage Ecoli inh: E. coli growth loss with phage present; growth absorbance; inhibition, % at 11.9 µM; 0.26% of 360,000 active; in the data active means inhibition above about 11%
E coli growth-2: E. coli growth inhibition | Escherichia coli growth, OD600, 23 h; hits give low values | OD600 absorbance (test concentration not listed) | 0.21% of 330,000 active;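 active means OD600 absorbance below the run mean of sample wells minus 3.6 SD, in any replicate, cut at about 0.56 in these data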
Tat export inh: inhibitors of E. coli Tat protein transport; E. coli MC4100 TorA-mCherry Tat export, fluorescence; AID 488895; inhibition, % at 10 µM; 0.036% of 340,000 active;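 active means mean replicate inhibition at least 50% and at least half of replicates individually reaching 50%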;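 further: exported cargo escapes ClpAP degradation while cytoplasmic cargo is degraded and loses fluorescence; 0% = median of neutral control wells and 100% = median of NaSCN control wells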
AddAB conf: confirmation screen: growth loss of phage-infected E. coli expressing H. pylori AddAB | shares compounds with AddAB inh | E. coli V3065 expressing H. pylori AddAB, T4 phage, OD; T4 phage with gene 2 nonsense mutations | inhibition, % at 11.9 µM | 64% of 880 active | AID 488942;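 active means mean inhibition above a set limit taken from the earlier primary screen, cut at about 13% in these data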;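 further: higher means less bacterial growth since AddAB block lets phage replicate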
RecBCD counter: reduces growth of phage-infected RecBCD+ E. coli, AddAB inhibitor counter-screen; shares compounds with AddAB inh; E. coli V66 + mutant T4 phage, OD growth; inhibition, % at 11.9 µM; 73% of 880 active; AID 488955;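 active means mean inhibition above the mean of solvent-only control wells plus 3 SD, cut at about 4% in these data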;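 further: optical density read after an 18 h incubation at 37 °C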
bact viab count: counter-screen for AddAB inhibitors: inhibitors of bacterial viability. absorbance (AddAB counterscreen). AID 488956. 35% of 880 active. inhibition, % at 11.9 µM. shares compounds with AddAB inh; in the data active means inhibition above about 25%
RecBCD conf: confirmation: growth loss of phage-infected RecBCD+ E. coli (RecBCD inhibitor screen); shares compounds with phage Ecoli inh; E. coli V66 + T4 2- phage, growth OD; inhibition, % at 11.9 µM; 45% of 890 active; AID 651982;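 active means mean inhibition over triplicates exceeding the hit threshold derived in the original primary screen, cut at about 11% in these data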
Ecoli viability: counter-screen for RecBCD inhibitors: inhibitors of bacterial viability; inhibition, % at 11.9 µM; 29% of 890 active; E. coli viability, absorbance (OD) growth; AID 651983; shares compounds with phage Ecoli inh; in the data active means inhibition above about 20%;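 further: E. coli strain V66 grown with compound alone and no phage infection; 0% = bacteria with DMSO vehicle only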
AddAB counter: growth loss of phage-infected AddAB E. coli, RecBCD counter-screen; shares compounds with phage Ecoli inh; E. coli expressing H. pylori AddAB + T4 phage, OD growth; gene 2 mutant T4, recBCD-deleted host; inhibition, % at 11.9 µM; 45% of 890 active; AID 651984;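 active means mean inhibition above the solvent-only control wells' mean plus 3 SD, cut at about 22% in these data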;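 further: higher means less bacterial growth from phage killing when AddAB is blocked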
An asterisk follows results filed as active; ! = not active in a repeat. In the library only some 0.5% were active in any assay of this set; here they are far more common.

How did COC(=O)C1=C(c2ccccc2)CC2CCC1N2C(=O)NCc1ccc(F)cc1 (stereo not drawn) do in these assays?
E coli growth-2: 0.69

Results for COC(=O)c1c2[n+](cc3cc(OC)c(OC)cc13)CCc1cc(OC)c(OC)cc1-2 ?
AddAB inh: 0; E coli growth-1: 0; phage Ecoli inh: 16*; E coli growth-2: 0.67; Tat export inh: -2; RecBCD conf: -5; Ecoli viability: -5; AddAB counter: -2

Results for CCC(=O)OC1C(OC(C)=O)[C@@]2(O)C(CC(O)C2(C)C)[C@](C)(O)C2CCC3C(O)[C@]12C[C@@]3(C)O (stereo partly drawn) ?
E coli growth-2: 0.65

What do the screens show for `COc1ccc(CC2=NCCc3cc(OC)c(OC)cc32)cc1OC`?
phage Ecoli inh: 4

What do the screens show for `COC(=O)C1=C(c2c(C)noc2C)CC2CCC1N2C(=O)NCc1ccc(F)cc1` (stereo not drawn)?
E coli growth-2: 0.65

What do the screens show for `N#CC1c2ccccc2-n2nncc2CN1Cc1cc(Cl)cc(Cl)c1` (stereo not drawn)?
phage Ecoli inh: 4; Tat export inh: 56*

How did CN(C)C1(c2nnnn2-c2ccc(Cl)cc2)CCCCC1 do in these assays?
AddAB inh: 10; E coli growth-1: 1; phage Ecoli inh: 3; Tat export inh: -2

How did COc1cc2c(cc1O)CC1NCCc3cc4c(c-2c31)OCO4 (stereo not drawn) do in these assays?
E coli growth-2: 0.55

How did CCCCCCCCC(=O)NCc1ccc(O)c(OC)c1 do in these assays?
AddAB inh: 98*; E coli growth-1: 100*; phage Ecoli inh: 1; E coli growth-2: 0.69; Tat export inh: 5; AddAB conf: 0; RecBCD counter: 0; bact viab count: -3

How did COC(=O)C1=C(c2cccc(OC)c2OC)CC2CCC1N2C(=O)NCc1ccccc1 (stereo not drawn) do in these assays?
E coli growth-2: 0.68

How did O=[N+]([O-])c1ccc(N(CCO)CCO)c2c1no[n+]2[O-] do in these assays?
phage Ecoli inh: 93*; RecBCD conf: 84*; Ecoli viability: 91*; AddAB counter: 100*

Results for C[CH2][Hg][S]c1ccccc1C(=O)O ?
AddAB inh: active; E coli growth-1: 101*; phage Ecoli inh: active; E coli growth-2: 0.06*; Tat export inh: -126; AddAB conf: active; RecBCD counter: active; bact viab count: 98*; RecBCD conf: active; Ecoli viability: 105*; AddAB counter: active

How did Cc1c2ccncc2c(C)c2c1[nH]c1ccccc12 do in these assays?
AddAB inh: 13*; E coli growth-1: 14*; E coli growth-2: 0.42*; Tat export inh: -10; AddAB conf: 9; RecBCD counter: 0; bact viab count: 11

What do the screens show for `Fc1ccc(CNC2CN3CCC2CC3)cc1` (stereo not drawn)?
AddAB inh: -1; E coli growth-1: -1; phage Ecoli inh: 13*; E coli growth-2: 0.69; Tat export inh: -12; RecBCD conf: -5; Ecoli viability: -4; AddAB counter: 1

Results for CCOc1ccc(N2C(=O)NC(=O)C(=Cc3ccc(N4CCCCC4)o3)C2=O)cc1 ?
E coli growth-2: 0.7

What do the screens show for `Cc1cc(O)c2c(c1)C(=O)C13C(=C2O)C(=O)[C@H]2[C@@H](O)[C@@H]1[C@H]1[C@H](O)[C@@H]3C(=O)C3=C(O)c4c(O)cc(C)cc4C(=O)C312` (stereo partly drawn)?
AddAB inh: 60*; E coli growth-1: 76*; E coli growth-2: 0.067*; Tat export inh: 130*; AddAB conf: 36*; RecBCD counter: 32*; bact viab count: 43*

Results for CN1C(=O)NC(=O)/C(=C\c2ccc([N+](=O)[O-])o2)C1=O ?
AddAB inh: -2; E coli growth-1: -4; Tat export inh: 0

How did Oc1cc(Cl)ccc1Oc1ccc(Cl)cc1Cl do in these assays?
AddAB inh: 97*; E coli growth-1: 98*; phage Ecoli inh: 97*; E coli growth-2: 0.046*; Tat export inh: 137*; RecBCD conf: 99*; Ecoli viability: 100*; AddAB counter: 99*

Results for COc1ccc(N2C(=O)NC(=O)/C(=C\c3ccc([N+](=O)[O-])s3)C2=O)cc1 ?
AddAB inh: 2; E coli growth-1: 2; phage Ecoli inh: 3; E coli growth-2: 0.47*; Tat export inh: -7

What do the screens show for `COC(=O)C1=C(c2ccc(F)cc2OCc2ccccc2)CC2CCC1N2C(=O)NCCNC(C)=O` (stereo not drawn)?
E coli growth-2: 0.65

How did COC(=O)C1=C(c2ccc(OC)c(OC)c2)CC2CCC1N2C(=O)N1CCCC1 (stereo not drawn) do in these assays?
E coli growth-2: 0.71

What do the screens show for `COc1cc2c3c(c1OC)Oc1ccc(cc1)C[C@H]1c4c(cc(OC)c(OC)c4Oc4ccc(cc4)C[C@@H]3N(C)CC2)CCN1C`?
AddAB inh: 3; E coli growth-1: 0; phage Ecoli inh: 1; Tat export inh: 54*

What do the screens show for `COC(=O)C1=C(c2cc3ccccc3s2)CC2CCC1N2C` (stereo not drawn)?
E coli growth-2: 0.66

Results for Cn1ncnc2c(=O)n(C)c(=O)nc1-2 ?
AddAB inh: 47*; E coli growth-1: 45*; E coli growth-2: 0.048*; Tat export inh: 128*; AddAB conf: 73*; RecBCD counter: 76*; bact viab count: 79*

What do the screens show for `COC(=O)C1=C(c2ccc(S(C)(=O)=O)cc2)CC2CCC1N2C(=O)NCc1ccc(C(F)(F)F)cc1` (stereo not drawn)?
E coli growth-2: 0.7

Results for Cc1cc([N+](=O)[O-])c2ccccc2[n+]1[O-] ?
AddAB inh: 28*; E coli growth-1: 21*; E coli growth-2: 0.48*; Tat export inh: -17; AddAB conf: 99*; RecBCD counter: 11*; bact viab count: 33*

Results for CCCNC(=O)N1C2CCC1C(C(=O)OC)=C(c1ccc(F)cc1F)C2 (stereo not drawn) ?
E coli growth-2: 0.68

How did C[N+]1([O-])C2CC(OC(=O)C(CO)c3ccccc3)CC1C1OC12 (stereo not drawn) do in these assays?
E coli growth-2: 0.71

How did c1ccc2c(c1)[IH]c1ccccc1-2 do in these assays?
phage Ecoli inh: 101*; Tat export inh: 7
